High-throughput results as filed in PubChem BioAssay.
In the library only some 2.5% were active in any assay of this set; here they are far more common.
AI-2 QS modul = modulators of Vibrio harveyi AI-2 quorum sensing system | Vibrio harveyi JMH597 AI-2 luminescence/OD600 ratio, 9 h; hits give low values; strain lacks LuxN and CqsS sensors; 0 = neutral-control median | activity change, % at 7.5 µM | hit rate 0.4% among 300,000; in the data active means activity change below about -75%, passing the limit was not always enough;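 further: luminescence divided by OD600 gain over 9 h not by final OD600 alone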
ATG4B inhibitor = ATG4B (human) cysteine protease inhibition; Q9Y4P1; ATG4B cleavage of LC3-PLA2, NBD-HPC fluorescence, 1 h; inhibition, % at 8.33 µM; hit rate 0.51% among 340,000; AID 504462; in the data active means inhibition above about 40%
Target sequence (Q9Y4P1 whole entry, looked up): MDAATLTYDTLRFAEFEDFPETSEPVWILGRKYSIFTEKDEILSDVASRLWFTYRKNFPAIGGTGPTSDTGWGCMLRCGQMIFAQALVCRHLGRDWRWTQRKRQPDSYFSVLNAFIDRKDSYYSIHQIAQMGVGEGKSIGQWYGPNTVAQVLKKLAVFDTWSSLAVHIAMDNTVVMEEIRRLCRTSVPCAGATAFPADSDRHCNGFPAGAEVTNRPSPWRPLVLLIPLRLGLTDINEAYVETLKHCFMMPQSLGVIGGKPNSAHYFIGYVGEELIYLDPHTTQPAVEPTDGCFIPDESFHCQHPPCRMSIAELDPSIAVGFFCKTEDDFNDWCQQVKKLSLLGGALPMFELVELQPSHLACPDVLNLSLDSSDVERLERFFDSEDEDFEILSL
SUMO Mot1 rescue = blocks SUMOylation pathway, rescuing yeast Mot1-301 growth. AID 2716. hit rate 1% among 320,000. S. cerevisiae Mot1-301 growth rescue, ATP luminescence, 38.5C; percent above DMSO median, 100 means doubled. growth rescue, % at 18.8 µM;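 active means every valid replicate shows activation above 250% relative to neutral control wells; inactive means the rest, any valid replicate at or below 250%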;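 further: OY570 slx delta 5 strain wells were the positive control but not used for scaling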
Efflux pump inh = inhibitors of Candida antifungal efflux pumps expressed in yeast. S. cerevisiae Candida pump triplex, Nile Red efflux. inhibition, % at 10 µM. hit rate 0.44% among 330,000. AID 485275;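 active means plate passing quality check with inhibition over a set limit, or well fluorescence over plate mean plus 4 SD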;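 further: Nile Red retained in pooled yeast measured as flow cytometry median fluorescence; 0% = buffer negative control and 100% = Enniatin B positive control; higher means more Nile Red kept so more efflux inhibition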
V-ATPase pH = yeast V-ATPase proton transport regulation by pHLuorin; S. cerevisiae, pHLuorin cytosolic pH fluorescence; response, % at 10 µM; hit rate 0.37% among 350,000; AID 504577; in the data active means response mostly above about 7.3%, no sharp cut-off; inactive means mostly below about 5.4%; further: actives read high
Yeast cmpd fluor = counter-screen for efflux pump inhibitors: compound fluorescence; shares compounds with Efflux pump inh; S. cerevisiae AD/pABC3, flow cytometry; fluorescence ratio to DMSO, % at 10 µM; hit rate 4% among 1,700; AID 588517;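 active means fluorescence ratio to DMSO above its plate's cutoff, the plate mean ratio plus 5 SD, cut at about 210% in these data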;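 further: unstained yeast with no Nile Red so the signal is compound autofluorescence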
CaMdr1 efflux inh = Candida Mdr1 efflux pump inhibition; shares compounds with Efflux pump inh; S. cerevisiae AD/CaMDR1, Nile Red efflux, flow cytometry; inhibition, % at 10 µM; hit rate 1% among 1,700; AID 588518; in the data active means inhibition above about 26%;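 further: 0% = DMSO vehicle and 100% = reference inhibitor; higher means more Nile Red retained so more efflux inhibition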
Cdr2 pump inh = Candida Cdr2 efflux pump inhibition | shares compounds with Efflux pump inh | S. cerevisiae AD/CaCDR2, Nile Red retention, flow cytometry | Nile Red retention ratio vs DMSO, % at 10 µM | hit rate 4% among 1,700; in the data active means Nile Red retention ratio vs DMSO above about 190%;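 further: higher ratio means more blocking of Cdr2 efflux of the dye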
CaCdr1 efflux inh = Candida Cdr1 efflux pump inhibition. shares compounds with Efflux pump inh. inhibition, % at 10 µM. AID 588522. S. cerevisiae AD/CaCDR1, Nile Red efflux, flow cytometry. hit rate 1% among 1,700;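 active means inhibition above the screen-wide mean plus twice its standard deviation, cut at about 32% in these data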
* = called active by the depositor; i = inactive; nt = not tested or not shown.

SMILES	AI-2 QS modul	ATG4B inhibitor	SUMO Mot1 rescue	Efflux pump inh	V-ATPase pH	Yeast cmpd fluor	CaMdr1 efflux inh	Cdr2 pump inh	CaCdr1 efflux inh
Cc1cccc(NC(=O)C2CC2c2ccccc2)c1C (configuration not stated)	15	15	-1	0	2	nt	nt	nt	nt
OCC(O)C1OC(c2ccco2)OC(CO)C1O (configuration not stated)	nt	-2	nt	nt	0	nt	nt	nt	nt
CC[n+]1c(/C=C/C=C/N(C(C)=O)c2ccccc2)sc2ccccc21	26	-69	-6	1.3*	-3	309*	2	125	1
N#C/C(=C/c1ccc(CNC(=O)C(=O)Nc2cc(Cl)cc(Cl)c2)o1)C(=O)NCc1cccnc1	11	11	0	8.2*	-2	105	0	110	0
O=C(c1ccoc1)N1CCCC(Nc2ccc(F)c(F)c2)C1 (configuration not stated)	7	-1	12	0	2	nt	nt	nt	nt
CC1(C)Cc2c(cnn2-c2ccc(F)cc2)C(NC(=O)C2=NNC(=O)CC2)C1 (configuration not stated)	1	-3	-10	0	-2	nt	nt	nt	nt
COc1ccc([C@H]2CC(=O)C=C(c3ccnc4ccc(Cl)cc34)C2)cc1	nt	-7	23	67*	2	105	0	102	0
COC/C=C/C1=CC2=CC(=O)C(C)(OC(=O)c3cnc4ccccc4n3)C(=O)C2=CN1CC(C)C (configuration not stated)	38	-5	-5	0.9*	4	103	0	100	0
COc1ccccc1C(=O)COC(=O)c1ccccc1OCC(=O)Nc1ccc(SC(F)F)cc1	16	10	-23	11*	1	103	0	107	0
O=C(CN1CCCC1)Nc1ccccc1C(=O)c1ccccc1	-3	-4	-25	0	2	nt	nt	nt	nt
O=c1c2ccccc2sc2ccc(NCCCN3CCOCC3)cc12	16	6	17	0	-2	nt	nt	nt	nt
CC(C)c1ccc(/C=c2\sc3nc(-c4ccncc4)nn3c2=O)cc1	6	-5	18	0	-12	105	0	108	0
S=C(Nc1ccccc1Cl)N1CCCCCC1	1	-3	5	0	4	nt	nt	nt	nt
Cn1c(N2CCN(C(c3ccccc3)c3ccccc3)CC2)nc2ccccc21	9	11	5	0.5*	4	99	0	104	0
Cc1c(-c2cccc(Cl)c2)nc2ccccc2c1C(=O)OC/C(O)=C(\C#N)c1nc2ccccc2[nH]1	29	-4	-10	2.5*	1	108	1	116	1
CCOc1ccc(CCNC(=O)COC(=O)c2oc3ccccc3c2COC)cc1OCC	nt	-25	-5	0	3	nt	nt	nt	nt
CCn1cc(C(=O)NCCCN2CCCC2)c(=O)c2cc(S(=O)(=O)N3CCc4ccccc4C3)ccc21	-3	1	-12	1.1*	-2	100	0	102	0
Cc1cccc(Nc2cc(=O)[nH]c(=O)[nH]2)c1	8	-4	4	6.5*	0	102	0	116	0
Cn1c(=O)c(=O)n(C)c2cc(S(=O)(=O)N3CCc4ccccc43)ccc21	15	-5	-6	0.8*	1	238	0	96	0
CCOC(=O)C1C(=O)C=C(/C=C/c2ccc(N(C)C)cc2)CC1c1ccccc1 (configuration not stated)	13	-8	-18	0.6*	-1	588*	0	125	0
CCN(CC)C1=CC2=CC(=C(C#N)C#N)CCC2CC1 (configuration not stated)	19	-113	i	3.4*	219*	155	1	225*	1
COC(=O)C1=COC(C)C2CN3CCc4c([nH]c5cc(OC)c(OC)cc45)C3CC12 (configuration not stated)	5	-31	-4	0.9*	-1	107	0	119	0
Cc1ccc(SC(C)c2nc(-c3ccncc3)no2)cc1 (configuration not stated)	16	-11	3	0	-1	nt	nt	nt	nt
O=C(COC(=O)c1ccc(Cl)cc1O)NCCN1C(=O)CSC1=O	-9	-5	107	0	4	108	0	112	0
COc1cccc(C(=O)NC2CC(C)(C)Cc3c2cnn3-c2cccc(F)c2)c1OC (configuration not stated)	11	0	-13	0	2	107	0	106	0
SMILES	AI-2 QS modul	ATG4B inhibitor	SUMO Mot1 rescue	Efflux pump inh	V-ATPase pH	Yeast cmpd fluor	CaMdr1 efflux inh	Cdr2 pump inh	CaCdr1 efflux inh
Cc1cnc(C2OCCO2)c2cccc([N+](=O)[O-])c12	nt	nt	nt	nt	0	nt	nt	nt	nt
N#CCC(=O)NNC(=S)NC(=O)C(c1ccccc1)c1ccccc1	25	-12	-9	0	-2	nt	nt	nt	nt
COC(=O)CN1C(=S)N(c2ccc(Cl)cc2)C(=O)C1CC(=O)Nc1ccc(F)cc1 (configuration not stated)	-11	-17	-8	0	-2	nt	nt	nt	nt
Cc1cccc(N(C)S(=O)(=O)c2c(C)[nH]c(C)c2C(=O)N2CCCC2)c1	10	8	12	0	-5	nt	nt	nt	nt
O=C(CCCOc1ccc(Br)cc1)Nc1nnc(C2CC2)s1	nt	4	123	0	1	nt	nt	nt	nt
O=C(COC(=O)c1ccccn1)c1ccc(Br)cc1	9	-5	3	1.3*	0	100	0	91	0
CCOc1ccccc1N1CCN(C(=S)NCc2ccco2)CC1	9	4	-3	0	-1	nt	nt	nt	nt
NS(=O)(=O)c1ccc(NC(=S)N2CCN(c3ccccc3)CC2)cc1	16	4	10	3.6*	-1	104	0	99	0
NC(=S)N/N=C/c1ccc2ccccc2c1	-48	1	86	8.2*	1	112	0	108	0
C[C@@H]1CCCCO[C@H](CN(C)S(=O)(=O)c2cn(C)cn2)[C@@H](C)CN([C@H](C)CO)C(=O)c2cc(NC(=O)c3ccncc3)ccc2O1	nt	nt	nt	nt	1	nt	nt	nt	nt
CCOc1ccc(-c2cc(C(=O)N3CCN(C)CC3)c3ccccc3n2)cc1	9	2	-2	0	0	99	0	105	0
COc1ccc(S(=O)(=O)c2nnn(-c3ccccc3Cl)c2N)cc1	2	-5	3	0	-3	nt	nt	nt	nt
Cc1nn(Cc2ccc(C(=O)Nc3ccccc3F)cc2)c(C)c1Cl	7	6	-20	0	3	nt	nt	nt	nt
COc1ccc2cc1Oc1ccc(cc1)CC1c3c(cc(OC)c4c3Oc3cc5c(cc3O4)CCNC5C2)CCN1C (configuration not stated)	33	-6	-17	1	1	nt	nt	nt	nt
O=C(COc1ccccc1)Nc1nnc(-c2ccccc2)o1	-45	10	-5	0	-5	nt	nt	nt	nt
CCCN(CCC)CCNS(=O)(=O)c1ccc2c(c1)CCN2C(=O)C1CCC1	7	-12	1	0	-1	107	0	100	0
